SW480 rerep: A quantitative high throughput screen for small molecules that induce DNA re-replication in SW480 colon adenocarcinoma cells. SW480 DNA re-replication, Hoechst DNA content imaging, 48 h. Potency, µM (series often up to 46.1 µM), without a hit: at the highest dose re-replication activation, most hits filed as activators. 1.8% of 340,000 active; further: % of control where 0% means no effect; nearly all actives have a fitted effect of over 55% in size
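Quantitative HTS format with DMSO vehicle controls; 48 hr drug incubation at 37 C, then 40 min Hoechst staining and scanning imager measurement at 405 nm excitation.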
MCF10A rerep: A quantitative high throughput screen for small molecules that induce DNA re-replication in MCF 10a normal breast cells; 2.9% of 350,000 active; Potency, µM (doses to about 46.1 µM), inactives show at the highest dose activity, positive = re-replication, usual class: activators; MCF 10A DNA re-replication, Hoechst nuclear intensity, 48 h; AID 624296, 2012; further: % of control where 0% means no effect; nearly all actives have a fitted effect of over 50% in size
AT treatment: qHTS Assay for Identifying a Potential Treatment of Ataxia-Telangiectasia; F2112 A-T fibroblasts, KAP-1 phosphorylation AlphaLISA; neocarzinostatin DNA damage 30 min before lysis; Potency, µM (series often up to 57.5 µM), inactives show top-dose activation, hits mostly activators; 0.19% of 320,000 active; further: % of control where 0% means no effect; nearly all actives have a fitted effect of over 45% in size
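ATM-like activity read as KAP-1 phosphorylation via AlphaLISA donor/acceptor antibody pairs after lysis and 6 hr at 25C. Cells were ATM-null patient fibroblasts (F2112, hTERT), dosed 60 min, then exposed to the DSB inducer NCS for 30 min.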
ELG1 repair inh: qHTS screen for small molecules that inhibit ELG1-dependent DNA repair in human embryonic kidney (HEK293T) cells expressing luciferase-tagged ELG1. AID 504467, 2011. 2.3% of 330,000 active. Potency, µM (highest dose often 46.1 µM), inactives show at the highest dose activity change, negative = inhibition, most hits filed as inhibitors. HEK293T ELG1-luciferase reporter, luminescence, 16 h; DNA damage induced by 5-fluorouridine; further: on the % scale 0 is the no-effect control and ±100 the full control effect; nearly all actives have a fitted effect of over 55% in size
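Step one: seed 2,000 cells per well. Step two: pin-transfer compound or DMSO alongside 5-fluorouridine. Step three: incubate 16 hr, 37 °C, 5% CO2. Step four: add ONE-Glo, wait 30 min, read luminescence.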
ELG1 genotox: qHTS screen for small molecules that induce genotoxicity in human embryonic kidney (HEK293T) cells expressing luciferase-tagged ELG1. Potency, µM (doses to about 46 µM), inactives show top-dose activity change, positive = activation, usual class: activators. 1.3% of 330,000 active. HEK293T ELG1-luciferase reporter, luminescence, 16 h; further: % of control where 0% means no effect; nearly all actives have a fitted effect of over 60% in size
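Step 1: seed 2,000 HEK293T ELG1-luciferase cells per well. Step 2: add compound or DMSO, incubate 16 hr at 37 °C. Step 3: ONE-Glo, 30 min at room temperature, read luminescence.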
p53 reactivation: qHTS assay for re-activators of p53 using a Luc reporter | 0.063% of 320,000 active | Potency, µM (series often up to 92.2 µM), for the others: at the highest dose activity change, positive = activation, hits mostly activators | AID 504706, 2011 | H1299 p53-A138V BP100-luciferase reporter, luminescence, 24 h; further: % of control where 0% means no effect; nearly all actives have a fitted effect of over 45% in size
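p53-null H1299 cells stably carrying temperature-sensitive p53-A138V and a BP100-luciferase reporter were pinned with compounds (4-point, 1:5 series) and held 24 hrs at 37 deg C. Luminescence was read 10 min after detection reagent.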
* hit, by the source's call; ? = inconclusive; nt = not tested or not shown; [ ] = dose if it differs, or a comment. This is a sample that favours compounds with a hit; in the whole collection about 7.1% have one here. The call rests on the fitted dose curve; in most records, active means well fitted curve in the direction sought with a large enough effect; inconclusive means small, poorly fitted or top-dose-only effect, or another doubt; inactive means no such curve, though single readings can be large; an effect the other way counts as inactive or inconclusive. Potency means the concentration at half of the fitted maximal effect.

SMILES | SW480 rerep | MCF10A rerep | AT treatment | ELG1 repair inh | ELG1 genotox | p53 reactivation
Cc1cccc(CCNC(=O)C2CCCN(c3cnccn3)C2)c1 (stereo not given) | -4% | 0% | 8% | 3% | -5% | -1%
CCOc1ccc(NC(=O)c2cccnc2Cl)c([N+](=O)[O-])c1 | 23µM* | 8% | 3% | 7% | 3% | 25%
CCCc1cc(C(=O)Nc2cccc(Cl)c2)no1 | -15% | 13% | 8% | ? | 15µM* | 6%
O=C(c1ccco1)N1CCN(c2ncnc3sc4c(c23)CCC4)CC1 | 1% | 9% | 0% | 15µM* | -23% | -12%
CC(=O)Nc1cccc(OC(=O)COc2ccc(Br)cc2)c1 | 29µM* | 5% | 1% | ? | 0% | 1%
Cc1ccc(NC(=O)Cn2cc([N+](=O)[O-])nc2C)cc1C | ? | 4% | 1% | -16% | -3% | -3%
CN(Cc1ccccc1)C(=O)c1ccc2c(c1)OCCO2 | 1% | -2% | -9% | ? | 4% | 0%
Cn1c(SCC(=O)N2CCN(c3ccccc3)CC2)nnc1-c1c[nH]c2ccccc12 | 3% | -10% | -4% | 10µM* | -17% | 0%
CC12CCC(=O)C=C1CCCC2=O (stereo not given) | -4% | -22% | nt | nt | nt | nt
CC(=O)N1CCc2c(sc(NC(=O)c3ccc(S(=O)(=O)N(C)C)cc3)c2C#N)C1 | -16% | 0% | nt | nt | nt | nt
CCOc1cc(CNCc2ccccc2)ccc1OCc1ccc(Cl)cc1 | 15µM* | ? | ? | ? | -6% | -2%
Cc1ccc(NC(=O)c2cccc(S(=O)(=O)N(C)c3ccccc3)c2)cc1S(=O)(=O)N1CCOCC1 | 0% | -2% | 0% | 13µM* | -4% | -9%
O=C(Nc1cccc(-c2nc3cc(Cl)ccc3o2)c1)C1CCCO1 (stereo not given) | 7% | -4% | 16% | ? | 6% | 20%
FC(F)(F)c1cc(-c2cccs2)nc2cc(-c3ccccc3)nn12 | ? | 16µM* | -2% | 15% | 2% | -5%
COc1ccccc1OCCC(=O)OCC(=O)NCc1ccc(F)cc1 | 2% | -1% | -4% | 8% | 0% | -6%
Oc1cccc(/C=N/NC(=S)Nc2cccnc2)c1O | ? | ? | 4% | 21% | ? | ?
CCOC(=O)C1CCN(Cc2cccc(OCc3ccccc3)c2)CC1 | -15% | -3% | 7% | 1% | -2% | nt
COc1ccccc1OCC(=O)Nc1cc(Cl)ccc1N1CCCCC1 | 12% | ? | 13% | 1% | -4% | 1%
COc1nn(-c2ccccc2)c(=O)c(Cl)c1Cl | 2.9µM* | 3.7µM* | 4% | ? | -11% | -7%
COC(=O)c1ccc(N2CCN(C)CC2)c(NC(=O)c2sc3ccccc3c2Cl)c1 | ? | 2% | nt | nt | nt | nt
COC1OC2COC(c3ccccc3)OC2C(O)C1NC(C)=O (stereo not given) | 18% | -5% | nt | nt | nt | nt
C=CCNc1oc(-c2ccc(OC)cc2)nc1C#N | -11% | ? | 0% | ? | 15µM* | 9%
CC1CCN(S(=O)(=O)c2ccc(NC(=O)CN3CCCC3)cc2)CC1 | -4% | 9.2µM* | 0% | -9% | -3% | 2%
Cc1cc(C)nc(N2CCCC(C(=O)Nc3nc4ccc(S(C)(=O)=O)cc4s3)C2)n1 (stereo not given) | 15% | -3% | 1% | 16µM* | -26% | -20%
Oc1ccccc1C=NNC(=S)NN=Cc1ccccc1O | 3.7µM* | 18µM* | nt | nt | nt | nt
SMILES | SW480 rerep | MCF10A rerep | AT treatment | ELG1 repair inh | ELG1 genotox | p53 reactivation
Cc1cc(C)n(CCOc2ccc(Br)cc2)n1 | -28% | -9% | 8% | -3% | 0% | -3%
CS(=O)(=O)c1nc(-c2ccc(F)cc2)cc(C(F)(F)F)n1 | ? | 3.7µM* | -1% | ? | -28% | -15%
Cc1cccc(C2=NN(c3ccccc3)[C@@H](C(=O)N3CCOC3=O)[C@@H]2c2ccc(F)cc2)c1 | ? | ? | 24% | -2% | 2% | -3%
CN1CCN(CC(=O)N2c3ccccc3Sc3ccccc32)CC1 | -31% | 1% | 5% | -5% | -3% | -5%
CCOc1ccccc1NC(=O)C(=O)N/N=C/c1cc(Br)ccc1O | 0.82µM* | -10% | 4% | ? | ? | 5%
CN(C)S(=O)(=O)c1cccc(C(=O)OCC(=O)Nc2sccc2C(N)=O)c1 | -8% | 1% | 8% | 18µM* | -17% | -1%
CCOc1ccc(NC(=O)CC(Cc2cc(C)cc(C)c2)C(=O)O)cc1 (stereo not given) | -1% | -12% | 12% | 7% | 0% | -3%
CCOCCCNC(=O)c1cc2c(-c3ccc(Cl)cc3)nn(C)c2s1 | 18% | 9% | 3% | 21µM* | -15% | -1%
Cc1ccc(S(=O)(=O)N(CC(=O)Nc2ccccc2C(=O)O)c2ccccc2C)cc1 | -10% | ? | -3% | 2% | 0% | 11%
COc1cc(-c2nc3ccc4ccccc4c3c3c2CCC3)cc(OC)c1O | ? | 15µM* | 7% | ? | -1% | -9%
COc1ccc(CNC(=O)/C=C/c2cc([N+](=O)[O-])ccc2OC(F)F)cc1OC | 1% | 8% | 3% | 21µM* | -1% | -5%
O=C(c1cccc([N+](=O)[O-])c1)N1CCN(c2n[nH]c(=O)[nH]c2=O)CC1 | -5% | -3% | -4% | 0% | -2% | 0%
CCC(c1ccc(O)c(O)c1)C(CC)c1ccc(O)c(O)c1 (stereo not given) | 10µM* | -13% | nt | nt | nt | nt

Screening data as filed in PubChem BioAssay.
